Experimental data published in PubChem BioAssay (NCATS).
“And” between values parts separate entries of the source, which are not always exact repeats. Equal values may be shown once. Inconclusive results are not listed. The source made the active and inactive calls. Unless noted, the call rests on the fitted dose curve; in most records, active means well fitted curve in the direction sought with a large enough effect; inconclusive means small, poorly fitted or top-dose-only effect, or another doubt; inactive means no such curve, though single readings can be large; an effect the other way counts as inactive or inconclusive.

Assays:
[1] = qHTS assay for measurement of the activity of small molecule inhibitors on Zika virus induced Caspase-3 activity in human iPSC derived neural progenitor cells (hNPCs) (AID 1224857); further: nearly all actives have a fitted effect of over 65% in size
Outline: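 Human iPSC-derived neural progenitor cells pretreated 1 hr with compounds, then infected with Zika virus (2 FFU/cell) for 6 hours at 37 C. Caspase-3/7 measured by Caspase-Glo luminescence; % inhibition calculated from induction scaled to uninfected (0%) and infected (100%) wells.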

[2] = qHTS assay for measurement of the activity of small molecule inhibitors on Zika virus induced Caspase-3 activity in human astrocytoma cells (AID 1224859)
Outline: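 SNB-19 astrocytoma cells, 250/well, pretreated 1 h with compounds, then Zika virus at 2 FFU/cell for 6 h at 37 C; Caspase-Glo 3/7 luminescence after 30 min; percent inhibition normalised to uninfected and infected controls.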

[3] = qHTS Screen of the MIPE 4.0 Collection Against Ewings Sarcoma (TC71) (AID 1259253); further: nearly all actives have a fitted effect of over 40% in size; further: potency means the concentration at half of the fitted maximal effect
Outline: (§1)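 After a 4 h attachment period in RPMI/5% FBS, cells were pin-dosed with test compounds; DMSO served as negative and 9.2 uM bortezomib (final) as positive control. Luminescent CellTiter-Glo signal at 48 h defined viability.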

[4] = qHTS Screen of the MIPE 4.0 Collection Against Ewings Sarcoma (EW8) (AID 1259255); further: nearly all actives have a fitted effect of over 35% in size; further: potency means the concentration at half of the fitted maximal effect
Outline: as §1

[5] = qHTS Screen of the MIPE 4.0 Collection Against Ewings Sarcoma (TC32) (AID 1259256); further: nearly all actives have a fitted effect of over 45% in size; further: potency means the concentration at half of the fitted maximal effect
Outline: as §1

[6] = Identifying Small Molecule Inhibitors of Pancreatic Cancer Stem Cells (A2780, Spheroid) (AID 1259357); details: Potency: A2780 spheroid viability;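 further: spheroids pre-formed over 14 days in stem cell medium on hydrogel; compound exposure lasted 48 h before the ATP luminescence read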
Outline: (§2)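 Spheroids grown 14 days in stem cell media on hydrogel-coated nonadherent plates; 2D lines seeded directly. Compounds added after 4 h attachment, 48 h at 37C, 5% CO2; CellTiter-Glo luminescence normalized to DMSO (no inhibition) and no-cell wells (full inhibition).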

[7] = Identifying Small Molecule Inhibitors of Pancreatic Cancer Stem Cells (SN12C, Adherent) (AID 1259358);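 further: cell survival measured after 48 h of compound exposure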
Outline: (§3)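 Adherent (2D) versus sphere (3D) formats; spheres generated 14 d in SCM beforehand. Compound transferred by pin tool after 4 h, 48 h incubation, CellTiter-Glo endpoint.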

[8] = Identifying Small Molecule Inhibitors of Pancreatic Cancer Stem Cells (SN12C, Spheroid) (AID 1259360); details: Potency: SN12C spheroid viability
Outline: as §2

[9] = Identifying Small Molecule Inhibitors of Pancreatic Cancer Stem Cells (A278, Adherent) (AID 1259361);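 further: viability read after 48 h compound exposure; nearly all actives have a fitted effect of over 35% in size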
Outline: as §3

[10] = Identifying Small Molecule Inhibitors of Pancreatic Cancer Stem Cells (Panc1, Adherent) (AID 1259362); details: Potency: viability; further: potency means the concentration at half of the fitted maximal effect
Outline: as §3

[11] = P-glycoprotein substrates identified in KB-8-5-11 adenocarcinoma cell line, qHTS therapeutic library screen (AID 1346987); further: nearly all actives have a fitted effect of over 65% in size; further: potency means the concentration at half of the fitted maximal effect
Outline: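 In this qHTS, P-gp-rich KB-8-5-11 cells received library compounds across a concentration range. Viability was quantified by luminescence after 72 h at 37 degree C.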

[12] = NS1 protein of Zika virus - qHTS assay to identify small molecule inhibitors in human HEK 293 cells (AID 1347053); further: nearly all actives have a fitted effect of over 55% in size; further: potency means the concentration at half of the fitted maximal effect
Outline: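 Read-out is a two-antibody TR-FRET for ZIKV NS1, normalized between uninfected cells and infected cells. Compound added 1 h before MR766 infection at MOI 0.5; human HEK 293 cells incubated 24 h, 37 C.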

[13] = P-glycoprotein substrates identified in KB-3-1 adenocarcinoma cell line, qHTS therapeutic library screen (AID 1346986); further: nearly all actives have a fitted effect of over 60% in size
Outline: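 Dose-response cytotoxicity, KB-3-1 vs P-gp-high KB-8-5-11, no colchicine in assay medium. Read: CellTiter-Glo at 72 h.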

[14] = qHTS Screen of the MIPE 4.0 Collection Against Ewings Sarcoma (RDES) (AID 1259252); further: nearly all actives have a fitted effect of over 35% in size; further: potency means the concentration at half of the fitted maximal effect
Outline: as §1

[15] = Natriuretic polypeptide receptor (hNpr1) antagonism - Pilot counterscreen GloSensor control cell line (AID 1347045; calls by dose curve; further: series mostly up to about 38 µM)
Outline: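 HEK293 cGMP-sensor cells; 2% GloSensor reagent 2 h RT; LOPAC compounds in 1:5 titrations 30-50 min; 50 uM SNP 20 min; luminescence pre-read and post-read.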

[16] = target: Atrial natriuretic peptide receptor 1 (Homo sapiens) (UniProt P16066); assay: Natriuretic polypeptide receptor (hNpr1) antagonism - Pilot screen (AID 1347049; calls by dose curve;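 further: HEK293 cells with hNpr1 and GloSensor cGMP luciferase stimulated by 0.1 nM hNppA; agonist-evoked cGMP luminescence read 20 min after hNppA addition; series mostly up to about 58 µM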)
Outline: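 Receptor antagonism read as cGMP-dependent luminescence in hNpr1/pGS-40F HEK293 cells: pre-read after 30 min compound exposure, post-read 20 min after hNppA agonist at 0.1 nM final, all at room temperature, protected from light; A-71915 titration as control.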

[17] = target: Atrial natriuretic peptide receptor 2 (Homo sapiens) (UniProt P20594); assay: Natriuretic polypeptide receptor (hNpr2) antagonism - Pilot subtype selectivity assay (AID 1347050; calls by dose curve)
Outline: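 Antagonist mode: compounds (LOPAC1280, seven 1:5 dilutions) added 30 min before 1 nM hNppC stimulation of hNpr2-HEK293 cGMP-sensor cells; luminescence read before and 20 min after agonist at ambient temperature.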

Atrial natriuretic peptide receptor 1 (Homo sapiens), sequence (P16066 whole entry, looked up): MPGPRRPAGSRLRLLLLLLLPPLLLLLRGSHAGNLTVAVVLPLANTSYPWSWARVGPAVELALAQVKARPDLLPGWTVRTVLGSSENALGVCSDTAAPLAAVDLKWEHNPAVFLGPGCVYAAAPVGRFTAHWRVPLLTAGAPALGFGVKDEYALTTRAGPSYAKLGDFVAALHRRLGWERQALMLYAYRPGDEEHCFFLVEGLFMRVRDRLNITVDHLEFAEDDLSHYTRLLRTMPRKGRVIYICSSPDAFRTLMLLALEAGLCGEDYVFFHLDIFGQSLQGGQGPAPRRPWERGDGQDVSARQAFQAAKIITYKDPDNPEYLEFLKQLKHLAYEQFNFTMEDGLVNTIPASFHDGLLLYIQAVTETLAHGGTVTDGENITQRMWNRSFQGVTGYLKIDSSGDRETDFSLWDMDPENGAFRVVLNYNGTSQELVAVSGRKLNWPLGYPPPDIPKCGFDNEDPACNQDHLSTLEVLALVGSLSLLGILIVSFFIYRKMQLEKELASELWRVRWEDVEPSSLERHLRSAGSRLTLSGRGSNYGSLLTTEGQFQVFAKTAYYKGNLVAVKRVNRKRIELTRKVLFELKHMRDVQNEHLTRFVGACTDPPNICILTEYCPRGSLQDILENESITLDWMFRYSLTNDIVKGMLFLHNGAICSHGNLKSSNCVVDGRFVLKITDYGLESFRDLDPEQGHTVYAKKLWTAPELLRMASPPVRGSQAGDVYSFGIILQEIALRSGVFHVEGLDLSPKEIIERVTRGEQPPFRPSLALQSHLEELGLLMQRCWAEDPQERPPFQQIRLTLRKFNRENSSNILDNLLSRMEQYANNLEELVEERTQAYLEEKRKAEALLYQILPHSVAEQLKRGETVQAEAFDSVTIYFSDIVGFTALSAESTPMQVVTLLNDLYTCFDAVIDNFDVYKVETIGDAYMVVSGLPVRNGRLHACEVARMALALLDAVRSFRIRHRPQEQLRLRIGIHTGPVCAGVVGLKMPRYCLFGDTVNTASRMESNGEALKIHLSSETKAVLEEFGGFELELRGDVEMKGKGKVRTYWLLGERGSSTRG
Atrial natriuretic peptide receptor 2 (Homo sapiens), sequence (P20594 whole entry, looked up): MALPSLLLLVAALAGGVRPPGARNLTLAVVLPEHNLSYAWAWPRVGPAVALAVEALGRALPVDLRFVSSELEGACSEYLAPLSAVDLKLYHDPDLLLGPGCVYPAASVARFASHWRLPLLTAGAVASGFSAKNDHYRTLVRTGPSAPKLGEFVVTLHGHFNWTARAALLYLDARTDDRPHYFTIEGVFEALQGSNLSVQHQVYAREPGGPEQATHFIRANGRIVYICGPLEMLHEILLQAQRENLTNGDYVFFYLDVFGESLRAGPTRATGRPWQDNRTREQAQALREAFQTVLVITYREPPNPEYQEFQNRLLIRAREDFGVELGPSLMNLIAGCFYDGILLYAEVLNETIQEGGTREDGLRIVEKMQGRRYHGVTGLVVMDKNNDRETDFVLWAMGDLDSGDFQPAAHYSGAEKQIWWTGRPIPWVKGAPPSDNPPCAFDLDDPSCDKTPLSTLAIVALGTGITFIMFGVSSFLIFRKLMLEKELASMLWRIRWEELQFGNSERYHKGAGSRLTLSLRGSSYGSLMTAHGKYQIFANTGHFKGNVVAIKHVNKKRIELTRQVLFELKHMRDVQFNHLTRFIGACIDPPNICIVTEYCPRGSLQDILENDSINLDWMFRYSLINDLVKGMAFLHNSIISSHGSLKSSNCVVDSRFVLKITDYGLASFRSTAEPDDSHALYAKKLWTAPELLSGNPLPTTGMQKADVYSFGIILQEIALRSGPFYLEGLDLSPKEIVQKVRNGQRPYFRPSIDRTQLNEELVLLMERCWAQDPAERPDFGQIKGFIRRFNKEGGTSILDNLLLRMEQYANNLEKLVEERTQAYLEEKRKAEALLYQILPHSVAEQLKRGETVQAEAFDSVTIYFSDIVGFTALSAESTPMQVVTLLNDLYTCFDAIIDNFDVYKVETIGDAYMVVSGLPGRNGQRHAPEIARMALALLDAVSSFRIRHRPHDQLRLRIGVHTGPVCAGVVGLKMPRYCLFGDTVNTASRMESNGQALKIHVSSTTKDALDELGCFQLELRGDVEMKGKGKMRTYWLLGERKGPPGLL

CC(=O)Nc1ccc(OC[C@](C)(O)C(=O)Nc2ccc([N+](=O)[O-])c(C(F)(F)F)c2)cc1
inactive: Potency [1] | Potency [2] | Potency [3] | Potency [4] | Potency [5] | Potency [6] | Potency [7] | Potency [8] | IC50 (viability decrease) [9] | Potency [10] | Potency [11] | Potency [12]

C[C@@H]1O[C@@H](O[C@@H]2C=C3CC[C@@H]4[C@@H](CC[C@]5(C)[C@H](c6ccc(=O)oc6)CC[C@@]45O)[C@@]3(C)CC2)[C@H](O)[C@H](O)[C@H]1O
active: Potency [3] 18.7 nM | Potency [4] 16.6 nM | Potency [5] 23.5 nM | Potency [11] 20.9 nM | Potency [12] 11.8 nM
inactive: Potency [1] | Potency [2]

Cc1ccccc1-n1c(Cn2ncc3c(N)ncnc32)nc2cccc(C)c2c1=O
active: Potency [3] 16600 nM | Potency [4] 26400 nM | Potency [5] 11800 nM
inactive: Potency [1] | Potency [2] | Potency [13] | Potency [11] | Potency [12]

COc1cccc2c1[C@]13CCN(CC4CC4)[C@H](C2)[C@]1(OC)CCC(=O)C3
inactive: Potency [1] | Potency [2] | Potency [3] | Potency [4] | Potency [5] | Potency [11] | Potency [12]

CC(C)N(CCNC(=O)CN1CCCC1=O)C(C)C
inactive: Potency [1] | Potency [2] | Potency [14] | Potency [4] | Potency [5] | Potency [13] | Potency [11] | Potency [12]

CC=C(C)C(=O)N[C@@H](c1ccccc1)[C@@H](O)C(=O)O[C@H]1C[C@@]2(O)[C@@H](OC(=O)c3ccccc3)[C@@H]3[C@]4(OC(C)=O)CO[C@@H]4C[C@H](O)[C@@]3(C)C(=O)[C@H](OC(C)=O)C(=C1C)C2(C)C
inactive: Potency [1] | Potency [2] | Potency [14] | Potency [4] | Potency [5]
active: Potency [11] 33.2 nM | Potency [12] 3.3 nM

O=C(Nc1ccncc1)C(=O)c1cn(Cc2ccc(Cl)cc2)c2ccccc12
inactive: Potency [1] | Potency [2] | Potency [5]
active: Potency [3] 132 nM | Potency [4] 93.5 nM | Potency [11] 33.2 nM | Potency [12] 9.3 nM

C[C@]12CC[C@@H]3[C@@H](CCC4=CC(=O)CC[C@@H]43)[C@@H]1CC[C@@H]2OC(=O)CCc1ccccc1
inactive: Potency [1] | Potency [2] | Potency [14] | Potency [12]
active: Potency [3] 9350 nM | Potency [11] 5800 nM

C[C@]12CC[C@H](O)CC1=CC[C@H]1[C@H]3CCC(=O)[C@@]3(C)CC[C@@H]12
active: Potency [3] 18700 nM | Potency [4] 16600 nM | Potency [5] 16600 nM
inactive: Potency [1] | Potency [2] | Potency [11] | Potency [12]

Cc1nc(-c2ccc(-c3ccc(C(=O)N4CCc5cc6c(cc54)C4(CCN(C)CC4)CO6)cc3)c(C)c2)no1
inactive: Potency [1] | Potency [2] | Potency [3] | Potency [4] | Potency [5] | Potency [7] | Potency [11] | Potency [12]
active: Potency [10] 16600 nM

O=C(Oc1ccc([N+](=O)[O-])cc1)N1CCN(Cc2cccc(Oc3ccccc3)c2)CC1
inactive: Potency [1] | Potency [2] | Potency [14] | Potency [4] | Potency [5] | Potency [11] | Potency [12]

Cc1[nH]nc2ccc(-c3cncc(OC[C@@H](N)Cc4c[nH]c5ccccc45)c3)cc12
inactive: Potency [1] | Potency [2]
active: Potency [14] 209 nM | Potency [3] 372 nM | Potency [4] 2090 nM | Potency [5] 4690 nM | Potency [11] 526 nM and 5.17 µM | Potency [12] 5900 nM

NC1CC1c1ccccc1 (stereo not given)
inactive: Potency [1] | Potency [2] | Potency [3] | Potency [4] | Potency [5] | Potency [11] | Potency [15] | Potency [16] | Potency [17] | Potency [12]

N=c1c2c(-c3ccccc3)c(-c3ccccc3)n(Cc3ccccc3)c2ncn1C1CCC(O)CC1 (stereo not given)
active: Potency [14] 1180 nM | Potency [5] 662 nM | Potency [11] 935 nM | Potency [12] 26400 nM
inactive: Potency [1] | Potency [2]

CCCN1CCO[C@@H]2c3cc(O)ccc3OC[C@@H]21
inactive: Potency [1] | Potency [2] | Potency [14] | Potency [3] | Potency [13] | Potency [11] | Potency [12]

CCN(CC)C(=O)c1ccc(C2=CC3(CCNCC3)Oc3cccc(O)c32)cc1
inactive: Potency [1] | Potency [2] | Potency [14] | Potency [3] | Potency [4] | Potency [11] | Potency [12]

CC=C(C)C(=O)O[C@H]1C(C)=C2[C@@H]3OC(=O)[C@@](C)(O)[C@@]3(O)[C@@H](OC(=O)CCC)C[C@](C)(OC(C)=O)[C@@H]2[C@@H]1OC(=O)CCCCCCC
active: Potency [3] 52.6 nM | Potency [4] 93.5 nM | Potency [5] 41.8 nM | Potency [11] 1870 nM | Potency [12] 332 nM
inactive: Potency [1] | Potency [2]

CN(C)NC(=O)CCC(=O)O
inactive: Potency [1] | Potency [2] | Potency [11] | Potency [12]
active: Potency [14] 26400 nM
